Test [1] concerns Plasmodium falciparum Sir2 (PF13_0152, Sir2A). The experiment in a line: Plasmodium falciparum Sir2A binding compounds – biochemical, small-molecule microarray, 635 nm fluorescence, primary screen (AID 1098).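 Further: score merges spot fluorescence intensity with its signal-to-noise ratio.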 The conditions noted are these: fluorescence 635 nm, higher = more signal.
Test [2] can be described thus: probe aDKK1 binding to arrayed compounds – biochemical, biotinylated probe, 635/667 nm fluorescence, primary screen (AID 1099).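 Further: score merges 667nm spot fluorescence with signal to noise across triplicate slides.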 The conditions noted are these: small-molecule microarray, higher = more signal.
Test [3] can be described thus: probe aCHRDL2 binding to arrayed compounds – biochemical, biotinylated probe, 635/667 nm fluorescence, primary screen (AID 1100). The following applies: small-molecule microarray, higher = more signal.
Test [4] can be described thus: change in splice reporter luminescence, either direction, cell-based, HEK293, spliceosome inhibition project, primary screen (AID 1101).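 Further: HEK293 cells carrying a splicing-competent luciferase reporter gene; test concentration not given here.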 The following applies: HEK293 splicing luciferase reporter, 24 h, higher = more signal, called active from +8 up or from −8 down.
For test [5], the target named is Fibroblast growth factor 10 (Homo sapiens) (UniProt O15520). The experiment in a line: compounds binding fibroblast growth factor 10 – biochemical, small-molecule microarray, 635 nm fluorescence, primary screen (AID 1102). The conditions noted are these: FGF10 binding, fluorescence 635 nm, higher = more signal.
Test [6] has as its system glycogen synthase kinase-3 (GSK3A per assay name; protocol says GSK3B). The experiment in a line: compounds binding glycogen synthase kinase-3 – biochemical, small-molecule microarray, 635 nm fluorescence, GSK3A, primary screen (AID 1103). Further: the record names both GSK3A and GSK3B. The conditions noted are these: fluorescence 635 nm, higher = more signal.
The target in test [7] is Epidermal growth factor receptor (Homo sapiens) (UniProt P00533). The experiment in a line: compounds binding epidermal growth factor receptor – biochemical, small-molecule microarray, 635 nm fluorescence, primary screen (AID 1104).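 Further: score merges 667 nm emission intensity with spot signal to noise over triplicate slides.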 The conditions noted are these: EGFR binding, higher = more signal.
The target of test [8] is Follistatin-related protein 3 (Homo sapiens) (UniProt O95633). The experiment in a line: compounds binding follistatin-related protein 3 – biochemical, small-molecule microarray, 635 nm fluorescence, primary screen (AID 1105).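 Further: score merges emission near 667 nm and signal to noise per printed spot across three slides.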 The following applies: FSTL3 binding, higher = more signal.
The target of test [9] is Dickkopf-related protein 1 (Homo sapiens) (UniProt O94907). The experiment in a line: small molecules binding DKK1 protein – biochemical, small-molecule microarray, 635 nm fluorescence scan, primary screen (AID 1106).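 Further: score merges emission near 667 nm with signal to noise over three replicate slides.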 The conditions noted are these: higher = more signal.
In test [10] the test system is Inhibin beta A chain (activin A). The experiment in a line: small molecules binding activin A – biochemical, small-molecule microarray, 635 nm fluorescence scan, primary screen (AID 1107).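 Further: mouse activin A protein probed at 4.33 µg/mL on printed slides; score merges bound-protein fluorescence near 667 nm with spot signal-to-noise.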 The following applies: INHBA, higher = more signal.
For test [11], the system named is Human papillomavirus type 1a protein E7 (residues 44-93). The experiment in a line: small molecules binding HPV E7 44-93 – biochemical, small-molecule microarray, residues 44-93, 635 nm fluorescence, primary screen (AID 1108).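 Further: E7 fragment applied at 1 µg/mL in TBST for 1 h at 4 C; score combines spot fluorescence with its signal to noise ratio.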 The conditions noted are these: fluorescence 635 nm, higher = more signal.
Test [12] is described as follows: hepatitis C replication reporter changes, two-sided – Huh7 cells, luciferase reporter, HCV replication inhibitor project, primary screen (AID 1109).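 Further: huh7 hepatoma cells harbouring a luciferase neomycin HCV replicon reporter; luciferase luminescence as measure of HCV replicon replication; test concentration not given here.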 The following applies: Huh7 HCV replicon luciferase reporter, 48 h; higher = more signal. A general note: Reporter assays use an easily measured gene product as a stand-in for the process of interest.
The target of test [13] is Left-right determination factor 2 (Homo sapiens) (UniProt O00292). The experiment in a line: small molecules binding LEFTY2 protein – biochemical, small-molecule microarray, 635 nm fluorescence scan, primary screen (AID 1110). The following applies: higher = more signal.
Test [14] concerns the target Calmodulin-1 (Homo sapiens) (UniProt P0DP23). The experiment in a line: small molecules binding calmodulin-1 with EGTA – biochemical, small-molecule microarray, Cy5-labelled CALM1, profiling panel (AID 1111).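 Further: labelled calmodulin applied in Tris saline Tween buffer holding calcium plus EGTA and DTT.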 The following applies: Cy5-CALM1 binding fluorescence, higher = more signal.
For test [15] the target is unchanged. The experiment in a line: small molecules binding Ca-loaded calmodulin-1 – biochemical, small-molecule microarray, Cy5-labelled CALM1, plus calcium, artefact control for SMM control-protein annotation, profiling panel (AID 1112).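 Further: score merges spot fluorescence with signal to noise from triplicate slides.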 The following applies: Cy5-CALM1 binding fluorescence, higher = more signal.
Test [16] in a line: probe aWnt5a binding to arrayed compounds – biochemical, biotinylated probe, 635/667 nm fluorescence, primary screen (AID 1113).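 Further: score merges 667 nm fluorescence intensity with signal-to-noise per printed feature.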 The conditions noted are these: small-molecule microarray, higher = more signal.
Test [17] can be described thus: probe aShh binding to arrayed compounds – biochemical, biotinylated probe, 635/667 nm fluorescence, primary screen (AID 1114).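 Further: probe is biotin-labelled aShh protein from a stem cell growth factor screen; measures binding of labelled protein to compounds printed on the slide; score merges feature fluorescence at 667 nm with signal-to-noise.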 The conditions noted are these: small-molecule microarray, higher = more signal.
Test [18] can be described thus: probe aNog binding to arrayed compounds – biochemical, biotinylated probe, 635/667 nm fluorescence, primary screen (AID 1115).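 Further: probe is biotinylated aNog protein used at 0.15 µg/mL for 1 h at 4 C; z-score combines 667 nm fluorescence of each spot with its signal to noise.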 The following applies: small-molecule microarray, higher = more signal.
The target in test [19] is Torsin-1A-interacting protein 1 (Homo sapiens) (UniProt Q5JTV8). The experiment in a line: compound microarray binding of lysate hLAP1 – cell lysate, small-molecule microarray, COS7 lysate, 635/667 nm fluorescence, primary screen (AID 1116). The conditions noted are these: 635 nm fluorescence, higher = more signal.
Test [20] has as its target Alpha-bungarotoxin (Bungarus multicinctus) (UniProt P60615). The experiment in a line: compounds binding labelled alpha-BTX control protein – biochemical, small-molecule microarray, Alexa647 label, 635/667 nm fluorescence, artefact control for SMM control protein annotation, profiling panel (AID 1117). The following applies: alpha-BTX-A647 binding fluorescence, higher = more signal.

These results are taken from PubChem BioAssay.

Activity calls are given as the source filed them.

Follistatin-related protein 3 (Homo sapiens), sequence (O95633 whole entry, looked up): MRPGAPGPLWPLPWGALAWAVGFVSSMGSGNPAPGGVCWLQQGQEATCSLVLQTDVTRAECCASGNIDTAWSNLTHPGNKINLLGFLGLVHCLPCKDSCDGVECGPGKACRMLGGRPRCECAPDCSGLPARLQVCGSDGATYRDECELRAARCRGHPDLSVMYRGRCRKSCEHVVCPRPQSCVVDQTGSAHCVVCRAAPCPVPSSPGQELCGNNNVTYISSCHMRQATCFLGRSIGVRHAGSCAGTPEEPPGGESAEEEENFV
Dickkopf-related protein 1 (Homo sapiens), sequence (O94907 whole entry, looked up): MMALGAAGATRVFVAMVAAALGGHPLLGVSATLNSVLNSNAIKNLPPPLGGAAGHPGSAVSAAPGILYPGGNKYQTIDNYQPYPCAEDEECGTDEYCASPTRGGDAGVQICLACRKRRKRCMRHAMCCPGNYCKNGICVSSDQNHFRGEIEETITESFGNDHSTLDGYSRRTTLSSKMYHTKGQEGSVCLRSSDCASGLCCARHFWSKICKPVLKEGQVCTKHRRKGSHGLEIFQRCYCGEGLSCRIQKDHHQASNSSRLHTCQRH
Epidermal growth factor receptor (Homo sapiens), sequence (P00533 whole entry, looked up): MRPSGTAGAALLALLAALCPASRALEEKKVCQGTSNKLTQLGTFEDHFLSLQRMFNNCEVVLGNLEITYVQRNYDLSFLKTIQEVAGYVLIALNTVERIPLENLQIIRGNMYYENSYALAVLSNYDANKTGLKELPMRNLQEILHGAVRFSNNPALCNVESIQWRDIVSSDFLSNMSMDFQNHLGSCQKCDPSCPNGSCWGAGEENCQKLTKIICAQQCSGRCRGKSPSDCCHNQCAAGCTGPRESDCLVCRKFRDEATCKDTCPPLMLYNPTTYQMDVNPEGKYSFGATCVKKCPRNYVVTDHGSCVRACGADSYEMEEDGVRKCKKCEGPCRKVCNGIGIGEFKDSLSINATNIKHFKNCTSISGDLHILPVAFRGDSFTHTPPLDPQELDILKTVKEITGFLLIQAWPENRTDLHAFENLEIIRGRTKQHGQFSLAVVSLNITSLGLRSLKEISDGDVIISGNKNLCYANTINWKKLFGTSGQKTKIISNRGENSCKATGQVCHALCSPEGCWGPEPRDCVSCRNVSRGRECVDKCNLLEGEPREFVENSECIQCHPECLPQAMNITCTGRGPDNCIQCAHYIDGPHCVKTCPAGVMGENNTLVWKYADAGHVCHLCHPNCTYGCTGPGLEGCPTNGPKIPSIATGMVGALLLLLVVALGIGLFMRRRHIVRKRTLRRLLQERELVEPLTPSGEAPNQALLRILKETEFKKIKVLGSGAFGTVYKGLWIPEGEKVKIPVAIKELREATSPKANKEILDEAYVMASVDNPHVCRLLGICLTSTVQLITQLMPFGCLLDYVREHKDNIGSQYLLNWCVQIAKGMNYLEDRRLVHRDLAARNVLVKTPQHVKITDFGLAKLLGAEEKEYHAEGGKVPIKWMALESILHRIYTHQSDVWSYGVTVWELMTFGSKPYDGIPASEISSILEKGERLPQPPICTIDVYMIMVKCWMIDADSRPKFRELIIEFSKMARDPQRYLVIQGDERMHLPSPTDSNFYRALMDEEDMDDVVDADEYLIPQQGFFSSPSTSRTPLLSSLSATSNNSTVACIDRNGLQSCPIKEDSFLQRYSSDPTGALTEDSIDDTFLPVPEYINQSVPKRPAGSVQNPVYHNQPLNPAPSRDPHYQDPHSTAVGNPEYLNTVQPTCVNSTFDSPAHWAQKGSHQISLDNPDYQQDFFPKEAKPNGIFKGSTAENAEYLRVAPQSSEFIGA
Left-right determination factor 2 (Homo sapiens), sequence (O00292 whole entry, looked up): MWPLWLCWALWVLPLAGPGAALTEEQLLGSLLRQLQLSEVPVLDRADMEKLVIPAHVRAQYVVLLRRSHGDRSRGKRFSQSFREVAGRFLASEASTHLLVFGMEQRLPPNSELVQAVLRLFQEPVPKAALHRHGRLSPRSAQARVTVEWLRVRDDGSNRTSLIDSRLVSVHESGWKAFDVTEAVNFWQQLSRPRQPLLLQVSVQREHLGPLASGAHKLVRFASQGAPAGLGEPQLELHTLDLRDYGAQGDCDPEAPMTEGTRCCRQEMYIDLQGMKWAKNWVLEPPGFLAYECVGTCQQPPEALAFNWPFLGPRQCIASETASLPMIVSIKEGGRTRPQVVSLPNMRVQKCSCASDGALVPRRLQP
Alpha-bungarotoxin (Bungarus multicinctus), sequence (P60615 whole entry, looked up): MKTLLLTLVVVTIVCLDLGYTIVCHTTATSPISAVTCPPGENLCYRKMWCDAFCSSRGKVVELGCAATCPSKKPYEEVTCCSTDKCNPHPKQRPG
Torsin-1A-interacting protein 1 (Homo sapiens), sequence (Q5JTV8 whole entry, looked up): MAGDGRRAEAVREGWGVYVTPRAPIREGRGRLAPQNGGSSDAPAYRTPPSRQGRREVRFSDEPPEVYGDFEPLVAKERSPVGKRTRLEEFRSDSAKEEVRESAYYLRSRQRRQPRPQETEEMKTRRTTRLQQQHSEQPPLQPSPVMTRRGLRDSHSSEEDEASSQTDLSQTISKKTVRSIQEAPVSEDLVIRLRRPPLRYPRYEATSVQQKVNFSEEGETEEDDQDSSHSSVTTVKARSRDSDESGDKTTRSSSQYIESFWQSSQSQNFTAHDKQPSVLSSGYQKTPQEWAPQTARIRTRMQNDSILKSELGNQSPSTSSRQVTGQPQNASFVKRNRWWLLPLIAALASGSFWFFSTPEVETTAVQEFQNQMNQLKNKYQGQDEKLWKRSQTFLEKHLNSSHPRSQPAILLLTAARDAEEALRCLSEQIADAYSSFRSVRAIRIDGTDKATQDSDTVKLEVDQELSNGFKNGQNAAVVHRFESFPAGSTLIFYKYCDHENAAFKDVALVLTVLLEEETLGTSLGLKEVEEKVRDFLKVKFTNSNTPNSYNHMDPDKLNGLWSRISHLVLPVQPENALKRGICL
Fibroblast growth factor 10 (Homo sapiens), sequence (O15520 whole entry, looked up): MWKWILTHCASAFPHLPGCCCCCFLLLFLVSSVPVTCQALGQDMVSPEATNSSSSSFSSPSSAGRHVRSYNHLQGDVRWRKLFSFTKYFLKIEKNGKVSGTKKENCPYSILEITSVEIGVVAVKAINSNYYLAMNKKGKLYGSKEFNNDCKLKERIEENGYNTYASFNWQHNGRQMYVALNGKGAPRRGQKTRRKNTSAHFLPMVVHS

With `COCCOC(=O)N1C(=O)[C@@]2(c3cc(C#CCC(C(=O)OC)C(=O)OC)ccc31)[C@H](C(=O)N1CCCCCCC1)[C@H]1C(=O)O[C@H](c3ccccc3)[C@H](c3ccccc3)N1[C@@H]2c1ccc(OCCO)cc1`, the composite z-score in [1] was 1.74; in [2], 2.72; in [3], 1.65; in [5], 1.45; in [6], 1.35; in [7], 1.76. The composite z-score in test [8] is 1.65; in test [9], 2.25; in [10], 1.62; in [11] it was 1.49; in test [13], 1.33; in test [14], 2.48. Further, the composite z-score in [15] came out at 1.67; in test [16], 1.21; in [17] it was 1.19; in test [18], 3.01; in test [19], 4.31; in test [20], 3.31. For the same compound, the z-score in test [4] was 0.161 (inactive); in [12], -0.981.

`COc1c(C)cc(-c2cc3c(c(-c4ccc(Oc5ccccc5)cc4)n2)[Si](C(C)C)(C(C)C)OC3)cc1C`: the composite z-score in test [1] was -0.486; in test [2], 0.187; in [3], 0.0857; in [5], 0.0668; in test [6] it was -0.278; in test [7], 0.168. Also, the composite z-score is -0.069 in [8]; 0.0431 in test [9]; 0.51 in test [10]; -0.0076 in [11]; -0.0065 in [13]; 0.354 in [14]. In addition, the composite z-score in test [15] was 0.777; in test [16] it was -0.0721; in [17] it was -0.138; in [18], -0.111; in [19], -0.0839; in [20], 0.327. Besides, the z-score in test [4] was 0.391 (inactive); in test [12], -0.382.

Take `C=CCNC(=O)[C@@H]1[C@H]2C(=O)O[C@H](c3ccccc3)[C@H](c3ccccc3)N2[C@H](c2ccc(O)cc2)[C@@]12C(=O)N(C(=O)OCCOC)c1ccccc12`: the composite z-score is 1.03 in test [1]; -0.0262 in test [2]; 0.421 in [3]; 0.796 in [5]; 1.02 in [6]; -0.405 in [7]. Further, the composite z-score was 0.638 in [8]; -0.232 in test [9]; -0.188 in [10]; 1.2 in test [11]; -0.211 in [13]; 0.922 in test [14]. The composite z-score is -0.42 in test [15]; -0.0478 in test [16]; -0.0904 in test [17]; 0.215 in test [18]; 1.12 in [19]; 2.27 in [20]. The z-score was -1 (inactive) in test [4] and -1.43 in test [12].

For `COC(=O)[C@@]1(Cc2ccc(F)cc2)[C@H]2c3cc(C(=O)N4CCCC4)n(Cc4cccc5ccccc45)c3C[C@H]2CN1C(=O)c1ccccc1`, the composite z-score in [1] was 1.53; in test [2] it was 0.479; in test [3], 0.854; in test [5], 0.427; in [6], -0.423; in test [7], 0.329. The composite z-score in [8] was 0.286; in test [9], -0.538; in test [10], 0.644; in test [11] it was 1.37; in [13] it was -0.201; in test [14], 1.23. The composite z-score was 0.0721 in test [15]; 0.0859 in test [16]; 0.111 in test [17]; 1.36 in [18]; 1.84 in test [19]; 1.07 in test [20]. Also, the z-score in [4] is -2.29 (inactive); in test [12] it was -1.37.

As for `COCC1=C2[C@@H](CCc3ccccc3)OB(O)C[C@@H]2[C@@H]2C(=O)N(Cc3ccccc3)C(=O)[C@@H]2C1`, the composite z-score in [1] was 0.174; in test [2] it was -0.143; in test [3], -0.188; in test [5], 0.628; in [6], 0.197; in [7], 0.388. Besides, the composite z-score in test [8] is 0.191; in test [9], 0.249; in [10], 0.728; in test [11], -0.0734; in test [13], 0.0192; in test [14] it was -0.222. Also, the composite z-score is -0.112 in test [15]; -0.0242 in [16]; -0.214 in test [17]; 0.362 in test [18]; -0.448 in test [19]; 1.19 in [20]. For the same compound, the z-score in test [4] is 0.161 (inactive); in test [12], -0.895.

Turning to `C=C[C@@H](COC(C)=O)N(Cc1ccccc1[N+](=O)[O-])S(=O)(=O)c1ccc(Br)cc1`, the composite z-score in test [1] was 1.31; in [2] it was 0.278; in [3] it was -0.0205; in test [5], 0.863; in test [6], 1.16; in test [7], 1.2. Besides, the composite z-score in test [8] amounted to 1.39; in test [9], 1.82; in test [10], 1.16; in test [11], 1.08; in test [13] it was 1.02; in [14] it was 0.198. Further, the composite z-score was -0.0348 in [15]; -0.0185 in [16]; -0.0192 in [17]; -0.56 in test [18]; 0.954 in test [19]; 0.864 in [20]. Moreover, the z-score in test [4] is -2.18 (inactive); in test [12], -1.86.

With `COC(=O)[C@@]1(Cc2ccc(OC)cc2)[C@H]2c3cc(C(=O)N4CCCC4)n(CCc4c[nH]c5cc(F)ccc45)c3C[C@H]2CN1C(=O)c1ccccc1`, the composite z-score came to 1.31 in test [1]; 0.185 in [2]; 1.19 in test [3]; 0.875 in [5]; 1.09 in test [6]; 0.0022 in test [7]. Also, the composite z-score was 0.988 in test [8]; -0.0303 in test [9]; 0.831 in test [10]; 0.991 in [11]; 0.259 in test [13]; 2.73 in test [14]. For the same compound, the composite z-score in test [15] was 1.07; in test [16], 0.168; in [17], 0.265; in test [18], 2.06; in test [19] it was 2.94; in test [20] it was 1.42. Also, the z-score in test [4] was -0.332 (inactive); in test [12], -1.89.

`Cc1cc(C)c(C(O)C2C=CC3C(=O)N(c4ccccc4)C(=O)C3N2Nc2ccc(C#N)cc2)c(C)c1` (stereo not given): the composite z-score in [1] was 0.586; in test [2], 1.05; in test [3], 1.24; in test [5], 1.27; in [6], 1.22; in test [7], 0.283. The composite z-score in test [8] was 1.22; in test [9] it was -0.0911; in test [10], 0.7; in [11], 0.486; in [13], 0.219; in test [14], 2.56. The composite z-score in test [15] is 1.17; in test [16] it was 0.0894; in test [17], -0.0793; in test [18] it was 1.97; in [19], 0.922; in test [20], 1.79. The figures for the z-score in test [4] and in [12] were 0.757 (inactive) and -0.111, respectively.
